# NPC1 promoter act – NPC1 promoter activation | Potency, µM (doses to about 9.22 µM), inactives show at the highest dose activation, actives largely listed as activators | 2.4% of 320,000 active | Huh7 NPC1 promoter luciferase reporter, 24 h | AID 485313; also: % of control where 0% means no effect; nearly all actives have a fitted effect of over 60% in size
#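 Luminescence from an NPC1 promoter-driven luciferase reporter in stably transfected Huh7 cells was measured after 24 h compound treatment at 37 °C, followed by 10 min ambient incubation with luciferase detection reagent.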
# Luc counter – blocks Kinase-Glo luciferase, a counter-screen artifact; Potency, µM (highest dose often 38.3 µM), for the others: at the highest dose activity change, negative = inhibition, most hits filed as inhibitors; 0.28% of 200,000 active; Kinase-Glo luciferase, ATP luminescence, 8 min; AID 1379; also: % is scaled to controls: 0 for no effect and ±100 for the full control effect; nearly all actives have a fitted effect of over 60% in size
#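 Compound is pinned into ATP-containing buffer (10 uM ATP, imidazole pH 7.2, 7 mM MgCl2). Kinase-Glo luciferase reagent is then added. Light output is recorded following an 8-min room-temperature incubation.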
# ELG1 genotoxic – inducers of genotoxicity in HEK293T ELG1-luciferase cells | HEK293T ELG1-luciferase reporter, luminescence, 16 h | Potency, µM (highest dose often 46 µM), without a hit: top-dose activity change, positive = activation, actives largely listed as activators | 1.3% of 330,000 active; also: % of control where 0% means no effect; nearly all actives have a fitted effect of over 60% in size
#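 Quantitative HTS format in 1536-well plates. HEK293T ELG1-luciferase reporter cells receive test compound and are incubated 16 hr at 37 °C, 5% CO2; ONE-Glo added, 30 min room temperature, then luminescence read.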
# Rab9 prom act – Rab9 promoter activation | Huh7 Rab9 promoter-luciferase reporter, luminescence, 24 h | Potency, µM (doses to about 9.22 µM), for inactives: top-dose activation, negative = inhibition, usual class: activators | 2.8% of 320,000 active; also: % of control where 0% means no effect; nearly all actives have a fitted effect of over 60% in size
#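 Rab9 promoter-driven luciferase in stably transfected Huh7 cells; 1500 cells/well rested 2 h, exposed to compound in DMSO for 24 h at 37 °C, 5% CO2. Luminescence read 10 min after adding luciferase reagent at ambient temperature.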
# FLuc modulator – firefly luciferase modulation, counter-screen for miR-21 project; P08659; purified FLuc, Km substrates, luminescence inhibition; Potency, µM (highest dose often 57.5 µM), for inactives: top-dose activity change, negative = inhibition, usual class: inhibitors; 6.9% of 360,000 active; AID 588342;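 also: plate controls were vehicle for no effect and reference inhibitor for full effect; nearly all actives have a fitted effect of over 55% in size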
# Target sequence (P08659 whole entry, looked up): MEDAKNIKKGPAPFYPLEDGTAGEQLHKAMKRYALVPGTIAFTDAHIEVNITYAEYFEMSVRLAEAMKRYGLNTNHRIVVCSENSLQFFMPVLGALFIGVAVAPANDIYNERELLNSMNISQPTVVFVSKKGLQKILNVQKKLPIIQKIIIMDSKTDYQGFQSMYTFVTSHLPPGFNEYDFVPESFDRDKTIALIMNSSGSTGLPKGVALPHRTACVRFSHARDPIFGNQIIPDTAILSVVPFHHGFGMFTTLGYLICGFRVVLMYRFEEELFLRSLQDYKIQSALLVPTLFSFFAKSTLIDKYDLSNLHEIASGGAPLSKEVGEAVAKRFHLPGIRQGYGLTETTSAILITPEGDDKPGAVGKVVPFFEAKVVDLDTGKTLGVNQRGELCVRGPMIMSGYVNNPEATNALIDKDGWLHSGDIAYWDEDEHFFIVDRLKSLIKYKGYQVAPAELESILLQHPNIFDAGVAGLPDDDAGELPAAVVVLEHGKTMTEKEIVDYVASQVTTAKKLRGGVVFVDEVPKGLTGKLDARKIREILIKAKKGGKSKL
#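 Purified P. pyralis luciferase, 10 nM final, with Km-level 10 uM D-luciferin and 10 uM ATP in 50 mM Tris acetate pH 7.5, 10 mM Mg acetate, 0.01% Tween-20, 0.05% BSA; 6-point qHTS titration about 60 µM downward; luminescence read.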
# SMN2 splice up – enhancers of SMN2 splice variant expression; HEK293 SMN2-luciferase splicing reporter, luminescence, 30-36 h; Potency, µM (series often up to 46.1 µM), for the others: top-dose activity change, positive = activation, hits mostly activators; 2.8% of 210,000 active; AID 1458; also: % of control where 0% means no effect; nearly all actives have a fitted effect of over 55% in size
#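 qHTS luciferase splicing reporter: luminescence rises when SMN2 exon 7 is included in transfected HEK293 cells. Compound exposure lasted 30-36 h at 37C, with 4.5 mM final sodium butyrate as control, followed by a ONE-Glo read.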
# * hit, by the source's call; ? = inconclusive; nt = not tested or not shown. Shown are actives, neighbours in structure and some others; about 7.3% of the full set was active somewhere. Calls follow the shape of the dose curve; as a rule, active = well fitted curve in the direction sought with a large enough effect; inconclusive = small, poorly fitted or top-dose-only effect, or another doubt; inactive = no such curve, though single readings can be large; an effect the other way counts as inactive or inconclusive. Potency is read from the fitted curve at half-maximal effect.
SMILES,NPC1 promoter act,Luc counter,ELG1 genotoxic,Rab9 prom act,FLuc modulator,SMN2 splice up
CC(C)(C)c1cc(C(=O)/C=C/c2ccc(C(=O)O)cc2)cc(C(C)(C)C)c1,nt,-4.1%,nt,nt,nt,-88.2%
CCn1c(=O)n(CC)c2cc(S(=O)(=O)Nc3ccccc3C)c(C)cc21,-2.6%,5.1%,?,-0.1%,-0.5%,7.94µM*
Cc1ccc(NC(=O)c2ccc3c(=O)n4c(nc3c2)CCC4)cc1F,3.16µM*,nt,?,2.51µM*,nt,nt
NC(=S)Cc1nc2n(n1)Cc1ccccc1-2,0.2%,-4.8%,5.2%,-8.4%,2.6%,-7.6%
O=C(O)c1ccc(N=Nc2c(O)[nH]c3ccccc23)cc1,0.1µM*,nt,?,?,0.426µM*,nt
O=C(Nc1nc2c(F)cc(F)cc2s1)c1ccco1,0.708µM*,nt,?,0.447µM*,4.78µM*,nt
Cc1ccc(NC(=O)c2ccc3c(c2)OCO3)cc1Cl,0.562µM*,nt,?,0.794µM*,2.69µM*,nt
Cc1csc(-c2cccnc2)n1,-2.7%,0.9%,1.3%,2.6%,1.3%,7.3%
CCOc1ccc(C(=O)N/N=C/c2ccc(-c3ccc(S(=O)(=O)Nc4ncccn4)cc3)o2)cc1,7.8%,-5.3%,5.0%,-0.7%,19µM*,13.2%
O=C1NC(=Nc2ccccc2Cl)S/C1=C\c1ccc(C(=O)O)cc1,2.5%,nt,1.6%,11.5%,?,nt
O=C(O)c1ccc2c(c1)C(=O)N(CCC1=CCCCC1)C2=O,-0.1%,0.8%,-2.3%,-8.7%,-8.0%,2.1%
O=C(COc1ccc2c(c1)CCC2)NCc1cccc(Cl)c1,-3.1%,nt,-2.8%,-4.3%,-8.5%,nt
CCc1ccccc1NC(=O)c1cccc(NC(=O)/C=C/c2ccco2)c1,1.2%,1.8%,-1.8%,?,3.01µM*,10.8%
Cc1ccc(CNC(=O)CSc2n[nH]c(-c3ccc(F)cc3)n2)cc1,nt,nt,nt,nt,-20.0%,nt
O=C(NC1CCCCC1)c1cc(-c2ccc(O)cc2)on1,2.51µM*,nt,?,3.16µM*,?,nt
N#C/C(=N\Nc1ccccc1)C(=N)N1CCCCCC1,1.78µM*,nt,?,1µM*,3.38µM*,nt
Cc1ccc(C)c(OCc2cc(C(=O)N3CC[C@H](O)C3)no2)c1,29.6%,nt,?,2.51µM*,12µM*,nt
Cc1cccc(-n2ncc3c(Nc4c(C)n(C)n(-c5ccccc5)c4=O)ncnc32)c1,1.0%,-0.4%,-1.9%,6.7%,-7.7%,2.6%
N#Cc1c(NC(=O)c2ccc(Cn3cc(Br)cn3)o2)sc2c1CCCCC2,20.9%,5.2%,0.5%,-1.4%,10.7µM*,?
CCc1ccc(NC(=O)CSc2nnc(SCC(=O)Nc3ccc(CC)cc3)n2N)cc1,1.1%,-2.6%,4.4%,-6.1%,-2.2%,7.6%
COc1cccc(NC(=O)Nc2cccc(-c3cn4cccnc4n3)c2)c1,nt,nt,nt,nt,6.75µM*,-7.0%
Cc1ccc(-n2nc(CO)c(C(=O)NCCCCc3ccccc3)n2)cc1C,nt,nt,nt,nt,?,9.2%
CCOC(=O)Cc1cc(=O)n2[nH]c(-c3ccccc3)cc2n1,1.3%,2.1%,5.3%,12.4%,?,21.9%
Clc1ccc(-c2csc(-c3cccnc3)n2)s1,22.5%,nt,10.9%,24.4%,13.5µM*,nt
Cc1cc(NC(=O)c2coc(=O)c(Br)c2)ccc1C(C)C,18.5%,nt,?,?,5.36µM*,nt
Cc1c(C(=O)NNC(=O)c2csc(N3CCOCC3)n2)oc2ccccc12,10.9%,nt,1.8%,0.6%,26.9µM*,nt
Cc1ccc(C)c(-c2csc(N/N=C/c3ccco3)n2)c1,13.8%,2.5%,-8.9%,-0.3%,-18.1%,-50.5%
O=C(O)c1ccc(N/N=C2/CCSc3ccc(F)cc32)cc1,-6.9%,nt,?,9.8%,?,nt
CCCc1cc(=O)n2[nH]c(-c3ccc(Br)cc3)cc2n1,?,0.9%,17.3%,3.55µM*,?,11.2µM*
Cc1noc(NS(=O)(=O)c2ccc(NC(=O)c3ccc(F)cc3)cc2)c1C,nt,nt,5.6%,nt,nt,nt

# Bioassay records (PubChem)
